According to PubChem BioAssay (NCATS):
Records with an inconclusive call do not appear. A number with no mark means an inactive call. Active and inactive are the calls of the source. The call rests on the fitted dose curve; in most records, active means well fitted curve in the direction sought with a large enough effect; inconclusive means small, poorly fitted or top-dose-only effect, or another doubt; inactive means no such curve, though single readings can be large; an effect the other way counts as inactive or inconclusive.

Test: P-glycoprotein substrates identified in KB-8-5-11 adenocarcinoma cell line, qHTS therapeutic library screen (AID 1346987); further: nearly all actives have a fitted effect of over 65% in size; further: potency means the concentration at half of the fitted maximal effect; on activity change, negative = cytotoxicity: on the % scale 0 is the no-effect control and ±100 the full control effect
Details: KB-8-5-11 (P-gp overexpressing) viability, CellTiter-Glo, 72 h; series mostly up to 44.5 µM; activity change, negative = cytotoxicity: at the top concentration
In short: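 P-gp-mediated resistance screen: KB-8-5-11 cells treated 72 h with compounds in dose-response. CellTiter-Glo viability.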

SMILES	activity change, negative = cytotoxicity	Potency	outcome
CC(=O)OC1C[C@]2(C)C(O)CC(C)=C[C@H](OC(=O)c3ccc(O)cc3)C2[C@]1(O)C(C)C (stereo partly drawn)	5.63% [at 17.3 µM]	–	–
O=C(Nc1ccc(S(=O)(=O)C(F)(F)F)cc1)C1=CCN(c2ncccc2C(F)(F)F)CC1	–	14.6 µM (active)	–
CCOCCn1nc(CC)c2nc(N3CCC(C(=O)O)CC3)nc(Nc3cc(C)ccn3)c21	-25%	–	–
OC[C@@]1(O)CO[C@@H](OC[C@H]2O[C@@H](Oc3c[nH]c4ccccc34)[C@H](O)[C@@H](O)[C@@H]2O)[C@@H]1O	-15.8% [at 17.3 µM]	–	–
N[C@H]1Cc2ccccc2N(O)C1=O	-9.03%	–	–
COc1ccc(C2(O)CCC(N3CC[C@@H](NC(=O)CNC(=O)c4cccc(C(F)(F)F)c4)C3)CC2)cn1 (stereo partly drawn)	-12.2%	–	–
C[C@]12C=C[C@@]3(CCC4[C@](C)(CO)CCC[C@@]4(C)C3CC1)C2 (stereo partly drawn)	6.2%	–	–
C/C=C/C1=CC2=C(CO1)C(=O)C(C)(O)C(OC(=O)c1c(C)cc(OC)cc1O)C2 (stereo not drawn)	-16.2%	–	–
CC(O)/C=C/C1(O)C(C)C(O[C@@H]2O[C@H](CO)[C@@H](O)[C@H](O)[C@H]2O)C(O)CC1(C)C (stereo partly drawn)	–	–	inactive [at 17.3 µM]
C[C@H](O)[C@H](O)/C=C/c1cccc(O)c1CO	1.57%	–	–
CC(=O)O[C@H]1C(=O)[C@@]2(C)[C@H]([C@H](OC(=O)c3ccccc3)[C@]3(O)C[C@H](OC(=O)[C@H](O)[C@@H](NC(=O)c4ccccc4)c4ccccc4)C(C)=C1C3(C)C)[C@]1(OC(C)=O)CO[C@@H]1C[C@@H]2O	–	0.873 µM (active)	–
O=C(CCCCN1CCOCC1)Nc1ccc(-c2cccnc2)cc1	0.946%	–	–
CCNC(=O)Nc1ncc(-c2cc(-c3c(C)cc(OC)cc3C)nc(-c3cnccn3)n2)s1	-2.31%	–	–

Test: NS1 protein of Zika virus - qHTS assay to identify small molecule inhibitors in human HEK 293 cells (AID 1347053); further: nearly all actives have a fitted effect of over 55% in size; further: potency means the concentration at half of the fitted maximal effect;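 on activity change, negative = inhibition: plate controls were infected untreated cells for no effect and uninfected cells for full effect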
Details: HEK293 ZIKV MR766 infection, NS1 TR-FRET, 24 h; series mostly up to 46.1 µM; activity change, negative = inhibition: at the top concentration
In short: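 Inhibition of NS1 expression was scored in HEK 293 cells given compound 1 h ahead of MR766 virus (MOI = 0.5). Following 24 h at 37 C, two anti-NS1 antibodies generated a TR-FRET signal, scaled between uninfected and infected controls.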

SMILES	activity change, negative = inhibition	Potency
O=C(O)c1ccccc1NCCc1ccccc1	18%	–
CCC(C(=O)O)c1ccc(N2Cc3ccccc3C2=O)cc1 (stereo not drawn)	3.31%	–
CCOCCOC(=O)/C=C/c1ccc(OC)cc1	-0.975%	–
O=C(O)c1c(O)c(-c2ccccc2)nc2ccccc12	9.91%	–
Nc1ccccc1N	39.1% [at 92.8 µM]	–
Cc1ccc(N)cc1O	–	31.6 µM (active)

Test: qHTS of pediatric cancer cell lines to identify multiple opportunities for drug repurposing: Primary screen for TC32 cells (AID 1347089); further: on the % scale 0 is the no-effect control and ±100 the full control effect; nearly all actives have a fitted effect of over 60% in size
Details: TC32 Ewing sarcoma viability, CellTiter-Glo luminescence, 48 h; series mostly up to 45.8 µM; activity change, negative = cytotoxic: at the top concentration
In short: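 TC32 cells, 500-1,000/well in growth medium, compound-treated 48 h at 37 °C; viability from CellTiter-Glo luminescence. Primary screen: MIPE 11-point (0.78 nM–46 µM final), NPC 8-point (0.59 nM–46 µM final); confirmatory at 11-point dilutions.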

SMILES	activity change, negative = cytotoxic
O=C(O)c1ccccc1NCCc1ccccc1	11.2%
CCC(C(=O)O)c1ccc(N2Cc3ccccc3C2=O)cc1 (stereo not drawn)	5.53%
CCOCCOC(=O)/C=C/c1ccc(OC)cc1	-3.96%
O=C(O)c1c(O)c(-c2ccccc2)nc2ccccc12	9.73%
